High-throughput results deposited in PubChem BioAssay by SRMLSC.
Shown are actives, neighbours in structure and some others; about 6.8% of the full set was active somewhere.
Spn MK inh: S. pneumoniae MK inhibitors, primary screen, biochemical, PK/LDH-coupled NADH absorbance | mevalonate kinase [Streptococcus pneumoniae D39] | purified MK, PK/LDH-coupled NADH absorbance 340 nm | inhibition, % at 10 µM | 65,000 tested, 0.48% active | AID 555, 2006;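 active means ranked among the strongest by inhibition in the single 10 µM screen, a fixed top-ranked set picked for dose follow-up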
PMK inhibit: S. pneumoniae PMK inhibitors, primary screen, biochemical, mevalonate pathway, pilot trial included; 65,000 tested, 0.49% active; inhibition, % at 10 µM; phosphomevalonate kinase (Streptococcus pneumoniae D39); purified PMK, PK/LDH-coupled NADH absorbance 340 nm;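 active means top-ranked compounds by inhibition in the single 10 µM screen, taking a fixed number of the strongest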;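 further: 0% = full reaction with DMSO carrier and 100% = background rate without enzyme reaction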
Autofluor 339: intrinsic fluorescence of library compounds, ex339/em460 – biochemical, MLSMR library, data from DPM-DC assay, artefact control, profiling panel | compound autofluorescence, ex339/em460 nm, NADH buffer; stronger effect = higher value; 1 = no-compound wells, NADH background | fluorescence fold increase at 10 µM | 65,000 tested, 5.5% active;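 active means at 10 µM, mean starting fluorescence two-fold or more over control wells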;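 further: signal is the first read of a kinetic run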
NADH coupling: inhibitors of PK/LDH coupling enzymes, profiling panel, artefact control, biochemical, MLSMR library; AID 774, 2007; 65,000 tested, 0.02% active; coupled PK/LDH NADH assays, four targets; IC50, µM (titrated, usually from 10 µM), for the others: top-dose inhibition;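 active means single-dose screening hits from any of four coupled enzyme assays that gave an IC50 when retested across doses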;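 further: the DPM-DC format reads NADH fluorescence rather than 340 nm absorbance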
DPM-DC inhibit: S. pneumoniae DPM-DC inhibitors, primary screen, biochemical, PK/LDH-coupled NADH fluorescence; purified DPM-DC; calls only at 10 µM; 65,000 tested, 0.49% active; AID 556, 2006;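 active means the 320 compounds with the highest percent inhibition in the single-dose primary screen, excluding strongly autofluorescent ones, cut at about 32% in these data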;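 further: kinetic rate of NADH fluorescence loss reporting ADP formed by the decarboxylase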
Abs 340nm: compound light absorbance at 340 nm, profiling panel, artefact control, biochemical, MLSMR library, data from PS, PMK, MK assays | compound absorbance at 340 nm, fold over control | fold change at 10 µM | 65,000 tested, under 10 active;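 active means at 10 µM dose, initial 340 nm absorbance at least 2 fold that of control wells; inactive means change under 2 fold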;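 further: initial absorbance extrapolated from kinetic A340 decline of NADH oxidation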
* hit, by the source's call; i = inactive; · = no result shown; + = active, no number.

SMILES	Spn MK inh	PMK inhibit	Autofluor 339	NADH coupling	DPM-DC inhibit	Abs 340nm
CC1(c2ccccn2)Nc2ccccc2-c2nc3ccccc3n21 (centres undefined)	2	5	3.8*	4%	·	1.1
Cc1ccc2cc(C#N)c(SCC(=O)NCc3ccco3)nc2c1	5	10	1.2	5%	i	1
O=C(CSCSCC(=O)NCC1CCCO1)NCC1CCCO1 (centres undefined)	0	16	1.1	5%	i	1
Cc1csc(=Nc2ccc(S(=O)(=O)N3CCOCC3)cc2)n1Cc1ccco1	2	10	1.1	4%	i	1.1
CCS(=O)(=O)N1CCN(C2CCC(C)CC2)CC1 (centres undefined)	61*	17	1.1	26%	i	1
Cc1cc2c(cc1C)NC(CC(=O)NCc1ccccc1)C(=O)N2 (centres undefined)	0	0	2.1*	0%	·	1.2
Cc1ccc2cc(-c3noc(C4CCCCC4)n3)c(=O)[nH]c2c1	0	0	2.2*	0%	·	1.1
COc1ccc(OC)c(NC(=O)c2c(NC(=O)c3ccco3)sc3c2CCC3)c1	10	4	2.1*	9%	i	1.1
Cc1nn(Cc2ccc(Cl)cc2Cl)c(C)c1NC(=O)c1nc2n(n1)C(C(F)F)CC(C)N2 (centres undefined)	4	9	1.2	4%	i	0.99
CCOc1ccc(CCNC(=O)c2cc3sccc3n2C)cc1OCC	8	9	1.1	6%	i	0.97
COc1ccc(CN2CCN(C(=O)CC(C)C)CC2)c(OC)c1OC	53*	1	1.1	18%	i	1
CCn1c(=N)c(C(N)=O)cc2c(=O)n3cccc(C)c3nc21	9	0	1.9	5%	·	1.1
CCCCn1nc(NC(=O)c2cccs2)c2cc3cc(OC)ccc3nc21	4	10	3.6*	7%	·	1
CCC(C)(C)n1nnnc1C(c1ccc2ncccc2c1)N1CCN2CCCC2C1 (centres undefined)	10	12	1.1	7%	i	0.97
CCCNC(=O)c1ccc(CNc2c(N3CCC(C(=O)OCC)CC3)c(=O)c2=O)cc1	9	18	1.1	9%	i	1
CCCCNC(=O)c1cc2c(=O)n3cccc(C)c3nc2n(CCN2CCOCC2)c1=N	4	1	3.8*	3%	·	1.1
CNC(=O)c1cc2c(=O)n3cccc(C)c3nc2n1C	6	10	5*	8%	·	1.1
CCOc1cc2[nH]c(=O)n(CC3CCC(C(=O)NC(C)CC)CC3)c(=O)c2cc1OCC (centres undefined)	2	0	2.7*	5%	i	1.1
COc1ccc2c(c1)c(=O)oc1cc(OCC(=O)N3CCC(C)CC3)ccc12	3	10	3.5*	7%	·	1.1
COc1ccc2cc(C#N)c(NC(C)C)nc2c1	9	8	2.6*	3%	·	1
CCOC(=O)N1CCC(NC(=O)c2cc3c(-c4cccc(OC)c4)nn(C)c3s2)CC1	5	9	3.9*	12%	i	1
O=C1NC2=C(C(=O)c3ccccc32)C(c2ccccc2)N1 (centres undefined)	7	9	1.1	5%	i	0.98
CCOc1cccc(NC(=O)c2ccc(S(=O)(=O)N3CCCC3)cc2)c1	0	7	1.1	2%	i	1
O=C(O)C(Oc1ccc2c3c(c(=O)oc2c1)CCC3)c1ccccc1 (centres undefined)	9	1	3.7*	5%	·	1.2
O=C(NCCN1CCN(C(=O)c2cc3ccccc3oc2=O)CC1)c1cc2ccccc2oc1=O	3	17	1.3	7%	i	1.1
COc1ccc2nc3oc(C(=O)N4CCC(C(N)=O)CC4)cc3cc2c1	0	5	5.1*	3%	·	1.1
CC(C)Oc1ccc(NC(=O)c2ccncc2)cc1	9	10	1.1	7%	i	1
CC1=C(C(=O)Nc2cc(C)ccn2)C(c2ccc(C)cc2)C2=C(CCCC2=O)N1 (centres undefined)	5	0	2.3*	3%	·	1.1
